Screening data as filed in PubChem BioAssay.
Only some compounds are listed: those with a hit (about 6.2% of all), similar ones and a draw of the others.
Luc counter: blocks Kinase-Glo luciferase, a counter-screen artifact. Potency, µM (series often up to 38.3 µM), for the others: at the highest dose activity change, negative = inhibition, actives largely listed as inhibitors. actives 0.28% (n = 200,000). Q27757. Kinase-Glo luciferase, ATP luminescence, 8 min; note: nearly all actives have a fitted effect of over 60% in size
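Compound is pinned into ATP-containing buffer (10 uM ATP, imidazole pH 7.2, 7 mM MgCl2). Kinase-Glo luciferase reagent is then added. Light output is recorded following an 8-min room-temperature incubation.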
Gal4-VP16 FLuc: counter-screen for ROR gamma inhibitors: Gal4-VP16 reporter | actives 3.5% (n = 310,000) | Drosophila S2 Gal4-VP16 UAS-luciferase, luminescence, 20 h | AID 2546 | Potency, µM (doses to about 53.6 µM), inactives show at the highest dose activity, negative = inhibition, hits mostly inhibitors;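 note: Gal4-VP16 expression switched on by copper sulfate through the metallothionein promoter; nearly all actives have a fitted effect of over 50% in size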
RORgamma inh: inhibitors of mouse ROR gamma transcriptional activity | P51450 | Drosophila S2 Gal4-RORgamma UAS-luciferase reporter, 20 h | Potency, µM (highest dose often 53.6 µM), without a hit: top-dose activity change, negative = inhibition, hits mostly inhibitors | actives 5.4% (n = 310,000); note: nearly all actives have a fitted effect of over 60% in size
Target sequence (P51450 whole entry, looked up, the tested form may be a part): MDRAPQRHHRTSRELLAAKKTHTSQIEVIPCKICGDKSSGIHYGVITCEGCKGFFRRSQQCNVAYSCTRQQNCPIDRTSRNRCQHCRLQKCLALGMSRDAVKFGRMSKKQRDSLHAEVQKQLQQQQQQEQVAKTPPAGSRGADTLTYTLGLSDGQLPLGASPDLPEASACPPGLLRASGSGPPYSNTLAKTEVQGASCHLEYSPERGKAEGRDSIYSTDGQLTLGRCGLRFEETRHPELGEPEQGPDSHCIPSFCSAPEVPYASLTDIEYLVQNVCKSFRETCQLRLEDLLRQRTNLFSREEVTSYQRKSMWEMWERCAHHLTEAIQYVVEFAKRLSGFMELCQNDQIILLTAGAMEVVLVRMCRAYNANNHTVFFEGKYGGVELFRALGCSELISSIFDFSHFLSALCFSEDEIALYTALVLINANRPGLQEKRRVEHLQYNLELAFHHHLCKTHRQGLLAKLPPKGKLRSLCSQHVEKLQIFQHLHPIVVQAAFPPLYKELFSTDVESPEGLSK
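Drosophila Schneider cells stably carrying a metallothionein-driven Gal4 DBD–ROR gamma fusion and a UAS-Photinus luciferase reporter were exposed to compound for 1 hr, then induced with copper sulfate (700 uM final) for 20 hr at ambient temperature before luminescence reading.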
Starred values were filed as active, the others as inactive; [ ] = dose if it differs, or a comment. Calls come from the whole dose curve; as a rule, active = well fitted curve in the direction sought with a large enough effect; inconclusive = small, poorly fitted or top-dose-only effect, or another doubt; inactive = no such curve, though single readings can be large; an effect the other way counts as inactive or inconclusive. % is set by controls: 0 for no effect and ±100 for the full control effect; potency is the fitted concentration of half-maximal effect.

`CNCc1ccccc1Sc1ccc(O)c(O)c1` gave Luc counter -1%, Gal4-VP16 FLuc 7.1µM* and RORgamma inh 8.9µM*.
Screening C=CCn1c(O)c(N=NC(=S)Nc2ccccc2F)c2ccccc21 returned Luc counter -2%, Gal4-VP16 FLuc 1.8µM* and RORgamma inh 0.79µM*.
Fc1ccccc1COc1ccccc1/C=N/Nc1nc(N2CCCC2)nc(N2CCCC2)n1 was read as Luc counter 0%, Gal4-VP16 FLuc 13µM* and RORgamma inh 6.3µM*.
For N=c1oc2cc(O)ccc2cc1C(=O)Nc1ccc(F)cc1 the results were Gal4-VP16 FLuc 7.1µM* and RORgamma inh 11µM*.
COCCNc1ncnc2ccc(-c3ccccc3C(F)(F)F)cc12 was read as Gal4-VP16 FLuc -15% and RORgamma inh inconclusive.
`COc1c(C)cc(C(=O)C2CCCN(C(=O)c3ccc4cc[nH]c4c3)C2)cc1C` (stereo not given) gave Luc counter -1%, Gal4-VP16 FLuc -1% and RORgamma inh 32%.
Cc1ccc(CCNC(=O)CCCn2nc(C)c3c(C)n(-c4ccc(C)cc4)nc3c2=O)cc1 was read as Gal4-VP16 FLuc -12% and RORgamma inh 4%.
`CCOc1ccccc1NC(=O)CSc1ccc(-c2sc(C)nc2C)nn1` gave Gal4-VP16 FLuc -20% and RORgamma inh 12%.
Screening COc1ccc(OC)c(/C=N\NC(=O)c2ccc(-c3ccccc3)cc2)c1 returned Gal4-VP16 FLuc -13% and RORgamma inh -33%.
COCCn1c(SCC(=O)N(C)C2CCS(=O)(=O)C2)nc2ccccc2c1=O (stereo not given) was read as Luc counter -3%, Gal4-VP16 FLuc -9%[10 µM] and RORgamma inh 2%.
`Cc1ccc(C(=O)Nc2ccc(N3CCN(C(=O)c4ccco4)CC3)cc2)cc1` gave Luc counter -4%, Gal4-VP16 FLuc -15% and RORgamma inh 11%.
`C=CCN1C(=O)C(Cc2ccc(Br)cc2)S/C1=N\N=C\c1ccco1` (stereo not given) gave Luc counter -5%, Gal4-VP16 FLuc -18% and RORgamma inh 14µM*.
O[C@@H]1CO[C@H]2[C@@H]1OC[C@@H]2O was read as Gal4-VP16 FLuc -10% and RORgamma inh -1%.
For CCn1c(COc2ccccc2)nc2ccccc21 the results were Luc counter -5%, Gal4-VP16 FLuc inconclusive and RORgamma inh inconclusive.
Cc1cc2ncn(/N=C/c3cccnc3)c2cc1C was read as Luc counter -1%, Gal4-VP16 FLuc -29% and RORgamma inh 15%.
`OC[C@H]1OC(O)(CN2CCOCC2)[C@H](O)[C@@H]1O` (stereo not given in full) gave Gal4-VP16 FLuc -6% and RORgamma inh 4%.
`FC(F)(F)c1cccc(NC(=S)Nc2cccc(NC(=S)Nc3cccc(C(F)(F)F)c3)n2)c1` gave Gal4-VP16 FLuc inconclusive and RORgamma inh 5µM*.
CC(=O)Nc1ccc(N2C(=O)c3ccc(C(=O)Nc4nnc(SCc5ccc(F)cc5)s4)cc3C2=O)cc1 was read as Luc counter 1%, Gal4-VP16 FLuc -5% and RORgamma inh 17%.
`Cc1ccc2oc(-c3cccc(NC(=O)C4CCCO4)c3)nc2c1` (stereo not given) gave Luc counter -2%, Gal4-VP16 FLuc inconclusive and RORgamma inh inconclusive.
For C=CCNC(=S)N(CC)c1cccc2ccccc12 the results were Luc counter 1%, Gal4-VP16 FLuc inconclusive and RORgamma inh 7.1µM*.
COC(=O)N/N=C(\C)c1ccco1 was read as Luc counter -4%, Gal4-VP16 FLuc -15% and RORgamma inh -34%.
CCCn1c(SC(C)C(=O)O)nc2ccccc21 (stereo not given) was read as Luc counter -2%, Gal4-VP16 FLuc 4% and RORgamma inh -24%.
Screening CCOc1cccc(C(=O)NC(=S)Nc2cccc(NC(=O)c3ccccc3Cl)c2)c1 returned Luc counter 5%, Gal4-VP16 FLuc 0.63µM* and RORgamma inh -40%[10 µM].
For COc1ccc(-c2cc(C(=O)NCCN3CCOCC3)no2)cc1OC the results were Gal4-VP16 FLuc 5% and RORgamma inh 1%.
`O=C1CC(c2ccccc2)Oc2cc(O)cc(O)c21` (stereo not given) gave Gal4-VP16 FLuc 22% and RORgamma inh -5%.
O=C(CN1C(=O)C2CC=CCC2C1=O)NC1=NCCS1 (stereo not given) was read as Luc counter -7%, Gal4-VP16 FLuc 0% and RORgamma inh -1%.
Screening CNC(=O)NC(=O)CN1C(=O)NC2(CCOc3ccccc32)C1=O (stereo not given) returned Gal4-VP16 FLuc 4% and RORgamma inh -2%.
`CNC(=S)Nc1cccc(C(=O)OC)c1` gave Gal4-VP16 FLuc -4% and RORgamma inh inconclusive.
For CCOc1ccc(/C=N/NC(=O)C(O)c2ccccc2)c(O)c1 (stereo not given) the results were Gal4-VP16 FLuc 2µM* and RORgamma inh 0.79µM*.
For CC1CN(C(=O)Cn2cc(SCC(=O)N3CCOCC3)c3ccccc32)CC(C)O1 (stereo not given) the results were Gal4-VP16 FLuc -4% and RORgamma inh 10%.
Screening O=C(Nc1ncnc2sc3c(c12)CCC3)c1ccco1 returned Luc counter 7%, Gal4-VP16 FLuc -7% and RORgamma inh -19%.
Screening Cc1c(C)c2c(c(C)c1O)CC[C@@](C)(CCC[C@@H](C)CCC[C@@H](C)CCCC(C)C)O2 returned Luc counter 1%[39.9 µM], Gal4-VP16 FLuc -1% and RORgamma inh -13%.
Screening CCOC(=O)c1ccc(NC(=S)Nc2ccc(Cl)cn2)cc1 returned Luc counter 0%, Gal4-VP16 FLuc 8.9µM* and RORgamma inh 2.2µM*.
Screening COCCNC(=S)N/N=C(\C)c1ccc(-n2ccnc2)cc1 returned Luc counter 0%, Gal4-VP16 FLuc 7.1µM* and RORgamma inh 6.3µM*.
Screening C=CCn1c(-c2ccccc2)c[nH]c1=S returned Luc counter -14%, Gal4-VP16 FLuc inconclusive and RORgamma inh -29%.
Screening CC(=O)c1ccc(NC(=O)Nc2ccc(Br)cc2C)cc1 returned Luc counter -4%, Gal4-VP16 FLuc 2% and RORgamma inh -1%.
Screening O=C(N/N=C/c1ccccn1)c1cc(C2CC2)nc2ccccc12 returned Gal4-VP16 FLuc 13µM* and RORgamma inh 10µM*.
COc1cc2c3nnc(-c4ccc(F)cc4)c-3cn(Cc3ccccc3F)c2cc1OC was read as Luc counter -8%, Gal4-VP16 FLuc 5µM* and RORgamma inh 6.3µM*.
Cc1ccc(NC(=O)Cn2c(=O)c3cccn3c3ccccc32)cc1 was read as Gal4-VP16 FLuc -3% and RORgamma inh -13%.
Screening CC(=O)N1CCC(N(CCN2CCOCC2)C(=S)Nc2ccc(C)cc2)CC1 returned Luc counter -1%, Gal4-VP16 FLuc 7% and RORgamma inh -1%.
`CCCCOc1ccc(CNC(=S)N/N=C/c2ccc(OC)c(OC)c2)cc1` gave Luc counter -3%, Gal4-VP16 FLuc 2.5µM* and RORgamma inh 4.5µM*.
For O=c1cc(O)c2ccccc2n1Cc1ccccc1Cl the results were Luc counter 3%, Gal4-VP16 FLuc -8% and RORgamma inh -45%.
Screening COc1ccc2nc(NC(=O)c3ccc([N+](=O)[O-])o3)sc2c1 returned Gal4-VP16 FLuc 11µM* and RORgamma inh inconclusive.
`CC(=O)OCC(=O)[C@@]12OC3(CCCC3)OC1CC1C3CCC4=CC(=O)C=C[C@@]4(C)[C@]3(F)C(O)C[C@]12C` (stereo not given in full) gave Luc counter -4%, Gal4-VP16 FLuc -11% and RORgamma inh 3.5µM*.
